{"source": "PubChem BioAssay AID504467", "about": "(National Center for Advancing Translational Sciences (NCATS), 2011)", "note": "Among all 330,000 compounds or so, about 7,700 (2.3%) were called active. Another 26% or so got no clear call; they are omitted. What follows is part of a selection rich in actives, with near analogues and random picks from the rest. Unmarked numbers belong to inactive results. The call rests on the fitted dose curve; in most records, active means well fitted inhibition curve with a large enough effect; inconclusive means small, poorly fitted or top-dose-only effect, or effect the other way; inactive means flat fitted curve, though single readings scatter.", "data": [{"assay": "qHTS screen for small molecules that inhibit ELG1-dependent DNA repair in human embryonic kidney (HEK293T) cells expressing luciferase-tagged ELG1; further: nearly all actives have a fitted effect of over 55% in size; further: potency means the concentration at half of the fitted maximal effect; on activity change, negative = inhibition: on the % scale 0 is the no-effect control and ±100 the full control effect", "settings": "HEK293T ELG1-luciferase reporter, luminescence, 16 h, DNA damage induced by 5-fluorouridine; series mostly up to 46.1 µM; activity change, negative = inhibition: at the top concentration", "how_it_was_run": "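HEK293T cells expressing luciferase-tagged ELG1 (2,000/well) received 5-Fluorouridine plus compound or DMSO for 16 hr at 37 °C. Luciferase was read by ONE-Glo luminescence after 30 min at room temperature.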", "units": {"activity change, negative = inhibition": "%"}, "values": [{"compound": "CCCC(CNC(=O)COC(=O)C1=NNC(=O)CC1)c1ccc(Cl)cc1Cl", "note": "(centres undefined)", "activity change, negative = inhibition": -1.01}, {"compound": "COc1ccc(-c2c(C#Cc3ccsc3)c3cc(-c4ccc(CN5CCOCC5)cc4)ccc3n2C)cc1", "activity change, negative = inhibition": 15.4}, {"compound": "CN(CC(=O)Nc1ccc(C(N)=O)cc1)S(=O)(=O)c1ccc2c(c1)OCCO2", "activity change, negative = inhibition": 8.22}, {"compound": "CCCN(CC(=O)Nc1ccccc1C)C(=O)c1cc(=O)[nH]c2ccccc12", "activity change, negative = inhibition": 23.1}, {"compound": "COc1ccc(CCNC(=O)C(=O)Nc2ccc3nc4n(c(=O)c3c2)CCCCC4)cc1OC", "Potency": "20.6 µM (active)"}, {"compound": "CCN(c1ccccc1)S(=O)(=O)c1cc(C(=O)NCc2ccccn2)ccc1C", "activity change, negative = inhibition": -4.44}, {"compound": "O=C(c1ccc(Cl)c(Cl)c1)N1CCCC1", "activity change, negative = inhibition": 5.11}, {"compound": "Cc1cccc(NC(=O)c2ccc(S(=O)(=O)N(C)c3ccccc3)cc2)n1", "Potency": "23.1 µM (active)"}, {"compound": "Cc1ccc(S(=O)(=O)NCc2ccc(C(=O)NC3CCC(C)CC3)cc2)cc1", "note": "(centres undefined)", "activity change, negative = inhibition": 0.703}, {"compound": "CC1CCCCC12NC(=O)N(CC(=O)OCc1c(F)cccc1Cl)C2=O", "note": "(centres undefined)", "activity change, negative = inhibition": -1.13}, {"compound": "COc1ccc(OC)c(C(=O)c2ccc(Cl)cc2)c1", "activity change, negative = inhibition": 0}, {"compound": "COc1cc(/C=C/C(=O)N2c3ccccc3Sc3ccc(C(F)(F)F)cc32)cc(OC)c1OC", "Potency": "9.2 µM (active)"}, {"compound": "COc1cc(C2CC(=O)c3cnc(NC(C)=O)nc3C2)cc(OC)c1OC", "note": "(centres undefined)", "activity change, negative = inhibition": 12.5}, {"compound": "Cc1nn(Cc2ccc(Cl)c(Cl)c2)c(C)c1NC(=O)c1cc(C2CC2)on1", "Potency": "16.4 µM (active)"}, {"compound": "O=C(Nc1nnc(COc2ccccc2)s1)Nc1ccccc1F", "activity change, negative = inhibition": 1.38}, {"compound": "Cc1cc(C)c(OCC(=O)N(Cc2cccs2)C2CCS(=O)(=O)C2)c(C)c1", "note": "(centres undefined)", "activity change, negative = inhibition": -4.24}, {"compound": "O=C(COC(=O)c1ccncc1)Nc1ccc2c(c1)OCO2", "activity change, negative = inhibition": 6.03}, {"compound": "COc1ccc(S(=O)(=O)N2CCCCC2)cc1NC(=O)c1cc([N+](=O)[O-])ccc1N1CCOCC1", "activity change, negative = inhibition": -4.06}, {"compound": "Cc1ccc(C(=O)O)cc1NC(=O)c1ccc(Cn2nc(C)c(Cl)c2C)o1", "activity change, negative = inhibition": 4.59}, {"compound": "Cc1ccc(C)c(N2CCN(C(=O)CCCn3c(=O)c4cccn4c4cccnc43)CC2)c1", "Potency": "18.3 µM (active)"}, {"compound": "C=CCn1c(SCc2c(C(=O)OC)sc(N)c2C(=O)OC)nnc1-c1ccc(Cl)cc1", "Potency": "23.1 µM (active)"}, {"compound": "COc1cccc(CN(C)C(=O)CC23CC4CC(CC(C4)C2)C3)c1OC", "activity change, negative = inhibition": -19.8}, {"compound": "CCN1CCN(Cc2nc3c(c(=O)n(C)c(=O)n3C)n2CC(=O)c2ccccc2)CC1", "activity change, negative = inhibition": 14.6}, {"compound": "CCOc1ccc(NS(=O)(=O)c2ccc(C(=O)NC3CCN(Cc4ccccc4)CC3)cc2)cc1", "activity change, negative = inhibition": -23}, {"compound": "COc1ccc(C)cc1NC(=O)CCC(=O)Nc1nnc(C(F)(F)F)s1", "activity change, negative = inhibition": 7.17}, {"compound": "COc1cc(OC)cc(C(=O)N[C@H](C(=O)NNC(=O)c2ccc(Br)cc2)C(C)C)c1", "activity change, negative = inhibition": -27.5}, {"compound": "CCN(CC)c1ccc(NC(=O)CN2CCN(c3ccccn3)CC2)cc1", "activity change, negative = inhibition": -8.23}, {"compound": "COc1ccc(S(=O)(=O)N2CCOCC2)cc1NC(=O)CSc1nnc(NC2CC2)s1", "activity change, negative = inhibition": 12.9}, {"compound": "OC(COc1ccc(F)cc1Cl)CN1CCc2ccccc2C1", "note": "(centres undefined)", "activity change, negative = inhibition": 1.72}]}]}
